From PubChem BioAssay (NCI) come the findings set out here.

Among the test systems are NCI-H23 lung; NCI-H322M lung; HOP-62 NSCLC; NCI-H460 lung; HOP-92 NSCLC; NCI-H522 lung; A549/ATCC NSCLC; 786-0 renal; COLO 205 colon; DU-145 prostate; K-562 leukemia; MALME-3M melanoma; MDA-MB-231 breast; RXF 393 renal; SF-268 CNS; SF-295 CNS; SF-539 CNS; UACC-257 melanoma; M14 melanoma; HCT-15 colon.
Assay in all cases: NCI-60 one-dose screen, 48 h (100 = growth as untreated, 0 = no growth, -100 = all killed)
Common to all, as to settings: 10 µM unless noted

The panel holds about 83,000 compounds, 20% with a hit somewhere; the sample as a whole holds those more often.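 A percent growth of 40 corresponds to 60% growth inhibition; 0 means no net growth; -100 means all cells died. Active threshold: below 10.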 A number with no mark means an inactive call. Activity calls are given as the source filed them.

In the case of `Clc1ccc(COc2ccc(Nc3ncnc4onc(-c5ccccc5)c34)cc2)cc1`, the growth in the assay with NCI-H23 lung is 87.1%; in the assay with NCI-H322M lung, 82.8%; in the assay with HOP-62 NSCLC it was 91.2%; with NCI-H460 lung, 61%; with HOP-92 NSCLC, 82.9%; with NCI-H522 lung, 71.3%. In addition, the growth with A549/ATCC NSCLC is 82.8%; in the assay on 786-0 renal it was 90.7%; in the assay on COLO 205 colon, 93.5%; in the assay with DU-145 prostate, 72.7%; in the assay with K-562 leukemia, 89.9%; in the assay on MALME-3M melanoma, 92.7%. Further, the growth is 76.5% in the assay on MDA-MB-231 breast; 95.5% in the assay on RXF 393 renal; 89.2% in the assay on SF-268 CNS; 93.7% in the assay with SF-295 CNS; 97% with SF-539 CNS; 85.6% in the assay on UACC-257 melanoma. Also, the growth was 76% in the assay with M14 melanoma and 84.2% in the assay with HCT-15 colon.

In the case of `O=C(Nc1ccc(I)cc1F)c1cc(F)ccc1O`, the growth in the assay with NCI-H23 lung was -2.66% (active); in the assay on NCI-H322M lung it was 4.87% (active); in the assay with HOP-62 NSCLC it was -16.6% (active); in the assay on NCI-H460 lung it was 1.95% (active); with HOP-92 NSCLC, -9.55% (active); in the assay with NCI-H522 lung, -15.8% (active). For the same compound, the growth was 6.45% (active) in the assay with A549/ATCC NSCLC; -0.577% (active) in the assay on 786-0 renal; 25.1% in the assay on COLO 205 colon; 15.1% in the assay with DU-145 prostate; 6.93% (active) with K-562 leukemia; -31.4% (active) in the assay on MALME-3M melanoma. Besides, the growth was -23.7% (active) in the assay with MDA-MB-231 breast; -2.46% (active) in the assay with RXF 393 renal; 8.56% (active) with SF-268 CNS; -68.5% (active) with SF-295 CNS; 1.28% (active) with SF-539 CNS; -17.3% (active) in the assay on UACC-257 melanoma. The values for the growth with M14 melanoma and in the assay on HCT-15 colon were -14.5% (active) and 0.237% (active), respectively.

For the compound `Nc1no[n+]([O-])c1-c1nnc2c(n1)-c1ccccc1C2=O`, the growth with NCI-H23 lung was -40.8% (active); in the assay on NCI-H322M lung, 74.1%; in the assay on HOP-62 NSCLC, 104%; in the assay with NCI-H460 lung, 65.8%; in the assay with HOP-92 NSCLC, 55.1%; in the assay on NCI-H522 lung, 96%. For the same compound, the growth in the assay on A549/ATCC NSCLC was 98.1%; with 786-0 renal it was 97.2%; in the assay on COLO 205 colon, 42.1%; in the assay on DU-145 prostate, 1.97% (active); in the assay on K-562 leukemia, -14.9% (active); in the assay on MALME-3M melanoma it was 64%. Moreover, the growth in the assay on MDA-MB-231 breast is 67.8%; in the assay with RXF 393 renal, 91.2%; in the assay with SF-268 CNS, 76.5%; in the assay with SF-295 CNS it was 86.7%; with SF-539 CNS, 81.8%; in the assay on UACC-257 melanoma, -11.9% (active). The values for the growth in the assay with M14 melanoma and in the assay with HCT-15 colon were 18.9% and -71.4% (active), respectively.

For the compound `Cc1sc2ncnc(Sc3nc4ccccc4[nH]3)c2c1C`, the growth in the assay on NCI-H23 lung is 57%; in the assay with NCI-H322M lung it was -18.4% (active); in the assay with HOP-62 NSCLC, -62.6% (active); with NCI-H460 lung it was -78.9% (active); in the assay on HOP-92 NSCLC it was -12.1% (active); in the assay on NCI-H522 lung, -78.6% (active). In addition, the growth was -55.1% (active) in the assay with A549/ATCC NSCLC; -94.7% (active) with 786-0 renal; -74.6% (active) with COLO 205 colon; -83.2% (active) in the assay with DU-145 prostate; -47.4% (active) in the assay with K-562 leukemia; -82.7% (active) with MALME-3M melanoma. Also, the growth in the assay on MDA-MB-231 breast is -79.5% (active); with RXF 393 renal, -59.7% (active); with SF-268 CNS it was -78.3% (active); in the assay with SF-295 CNS, -81.7% (active); in the assay on SF-539 CNS it was -95.5% (active); in the assay on UACC-257 melanoma, -88.6% (active). In addition, the growth in the assay on M14 melanoma was -78.9% (active); with HCT-15 colon, -38% (active).

Turning to `C=CCN1C(=O)/C(=c2\sc3n(c2=O)NC2C(N=3)N(CC)C(=O)N2CC)c2ccccc21` (stereo not given), the growth was 43.7% with NCI-H23 lung; 57% in the assay with NCI-H322M lung; 62.7% with HOP-62 NSCLC; 15% in the assay on NCI-H460 lung; 108% with HOP-92 NSCLC; 25.9% with NCI-H522 lung. Besides, the growth in the assay on A549/ATCC NSCLC was 42.5%; in the assay with 786-0 renal it was 57.5%; in the assay with COLO 205 colon, 11.1%; in the assay with DU-145 prostate, 26%; in the assay with K-562 leukemia, 11.3%; in the assay with MALME-3M melanoma, 67.6%. In addition, the growth was 38.4% with MDA-MB-231 breast; 13.7% with RXF 393 renal; 59.7% in the assay on SF-268 CNS; 37.3% in the assay on SF-295 CNS; -5.16% (active) in the assay on SF-539 CNS; 82.4% in the assay on UACC-257 melanoma. The values for the growth with M14 melanoma and in the assay on HCT-15 colon were 16.5% and 25%, respectively.

As to `COc1ccccc1C(=O)O/N=C(\N)Cc1cccc2ccccc12`, the growth in the assay on NCI-H23 lung was 80.9%; in the assay on NCI-H322M lung it was 97.6%; with HOP-62 NSCLC, 94.6%; with NCI-H460 lung, 70.7%; in the assay with HOP-92 NSCLC, 91%; with NCI-H522 lung, 85%. The growth with A549/ATCC NSCLC is 70.1%; with 786-0 renal, 106%; with COLO 205 colon, 67.8%; in the assay on DU-145 prostate, 99.1%; with K-562 leukemia it was 75.7%; in the assay with MALME-3M melanoma it was 23.6%. Moreover, the growth was 77.3% in the assay with MDA-MB-231 breast; 102% in the assay on RXF 393 renal; 80.9% with SF-268 CNS; 52.2% in the assay on SF-295 CNS; 97.2% with SF-539 CNS; 73.9% with UACC-257 melanoma. Besides, the growth with M14 melanoma is 86.3%; in the assay with HCT-15 colon, 75.7%.

For the compound `NC(CCc1nc2ccccc2c(=O)[nH]1)C(=O)O` (stereo not given), the growth with NCI-H23 lung was 105%; with NCI-H322M lung, 97.8%; with HOP-62 NSCLC, 103%; in the assay on NCI-H460 lung, 108%; in the assay on HOP-92 NSCLC, 108%; in the assay with NCI-H522 lung, 91.7%. The growth with A549/ATCC NSCLC was 105%; in the assay on 786-0 renal it was 101%; in the assay on COLO 205 colon it was 115%; in the assay on DU-145 prostate, 120%; in the assay on K-562 leukemia, 96.7%; in the assay on MALME-3M melanoma, 104%. The growth is 103% with MDA-MB-231 breast; 115% in the assay with RXF 393 renal; 106% with SF-268 CNS; 104% with SF-295 CNS; 105% in the assay on SF-539 CNS; 105% with UACC-257 melanoma. Besides, the growth in the assay with M14 melanoma was 105%; in the assay with HCT-15 colon, 101%.
